CRFBP-R2 block – antagonists of CRF-binding protein/CRF-R2 receptor complex; AID 588475; 350,000 tested, 0.59% active; HEK293 CRF-R2/CRF-BP, CRF-induced calcium fluorescence; inhibition, % at 11.8 µM;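 active = inhibition of the ligand-induced calcium signal above about 50% at the single tested concentration, limit read from the data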
CRFBP-R2 agonist – CRF-BP/CRF-R2 complex agonism; 350,000 tested, 0.46% active; AID 588473; HEK293 CRF-R2/CRF-BP, calcium dye fluorescence (FLIPR); percent of saturating CRF peptide response; activation, % at 13.2 µM;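 active = activation of at least 50%, plus an integration ratio under a set limit after plate pattern correction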
TMEM16A inh – inhibitors of mouse TMEM16A calcium-activated chloride channel; 310,000 tested, 1.2% active; HEK293 TMEM16A/YFP iodide influx fluorescence, ionomycin; normalized B-score (activity score, 25-100; higher = stronger inhibition) at 10 µM; AID 588511; Q8BHY3;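 active = ratio plate-corrected score three or more library SD toward inhibition, starting fluorescence score within five deviations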;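 note: score derived from kinetic fluorescence span divided by baseline fluorescence per well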
Target sequence (Q8BHY3 whole entry, looked up): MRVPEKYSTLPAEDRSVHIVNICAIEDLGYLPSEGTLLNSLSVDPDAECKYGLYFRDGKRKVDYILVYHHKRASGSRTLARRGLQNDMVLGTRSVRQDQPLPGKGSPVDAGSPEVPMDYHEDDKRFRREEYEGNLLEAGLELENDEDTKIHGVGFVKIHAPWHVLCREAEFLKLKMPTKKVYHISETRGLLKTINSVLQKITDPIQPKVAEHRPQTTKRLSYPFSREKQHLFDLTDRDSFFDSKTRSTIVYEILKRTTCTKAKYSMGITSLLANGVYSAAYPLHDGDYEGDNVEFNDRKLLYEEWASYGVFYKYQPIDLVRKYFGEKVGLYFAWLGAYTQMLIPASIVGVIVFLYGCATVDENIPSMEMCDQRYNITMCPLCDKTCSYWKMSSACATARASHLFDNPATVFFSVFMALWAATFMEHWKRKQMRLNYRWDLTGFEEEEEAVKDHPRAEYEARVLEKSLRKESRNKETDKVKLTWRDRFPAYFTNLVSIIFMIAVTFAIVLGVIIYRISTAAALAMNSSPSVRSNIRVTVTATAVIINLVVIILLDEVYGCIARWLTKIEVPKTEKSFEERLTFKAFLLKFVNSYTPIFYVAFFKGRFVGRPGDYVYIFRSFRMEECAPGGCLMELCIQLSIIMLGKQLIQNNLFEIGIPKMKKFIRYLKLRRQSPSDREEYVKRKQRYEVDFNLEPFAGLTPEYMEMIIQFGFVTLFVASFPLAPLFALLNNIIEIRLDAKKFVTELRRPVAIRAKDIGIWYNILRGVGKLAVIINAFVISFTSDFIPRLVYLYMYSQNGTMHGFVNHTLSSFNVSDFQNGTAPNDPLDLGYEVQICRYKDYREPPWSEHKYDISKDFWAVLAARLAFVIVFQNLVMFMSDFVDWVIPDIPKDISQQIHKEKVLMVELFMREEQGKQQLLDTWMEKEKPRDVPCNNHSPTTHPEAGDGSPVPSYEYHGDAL
ANO1 activ – activators or potentiators of mouse TMEM16A chloride channel; HEK293 TMEM16A/YFP-H148Q/I152L, iodide quench fluorescence; active compounds read low; Q8BHY3; B-score at 10 µM; 340,000 tested, 0.3% active;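 active = fluorescence-ratio B-score plate-corrected deviation score at least 3 library SD below zero, with starting fluorescence score within 5 deviations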;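 note: channel opened by trigger with iodide after compound preincubation; score built on the fluorescence ratio of max minus min over baseline; more negative score means more quench and so TMEM16A activation or potentiation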
MPTP block – blocks calcium-induced mitochondrial swelling | inhibition, % at 10 µM | 360,000 tested, 1.4% active | isolated mouse mitochondria, Ca2+ swelling absorbance, 30 min | AID 602449;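 active = inhibition of 50% or more, scaled per plate between neutral and stimulator controls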
GRIN3A LBD mod – modulators (binders) of human NR3A ligand-binding domain; Tm shift relative to glycine control, % at 25 µM; AID 1259313; 340,000 tested, 2.5% active; NR3A LBD differential scanning fluorimetry, Tm shift; 0% = protein alone, 100% = glycine-bound protein;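 active = melting temperature shift of at least 10% of the positive control shift, at one fixed dose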
A number is an active result. Most compounds without a hit are left out; they make up all but 5.1% or so of the library.

Results for COc1ccc(Nc2nc3ccccc3c(=O)s2)c(OC)c1 ?
CRFBP-R2 block: inactive; CRFBP-R2 agonist: inactive; TMEM16A inh: inactive; ANO1 activ: inactive; MPTP block: inactive; GRIN3A LBD mod: inactive

What do the screens show for `CCc1ccc(C(C)NC(=O)c2cccs2)cc1` (stereo unspecified)?
CRFBP-R2 block: inactive; CRFBP-R2 agonist: inactive; TMEM16A inh: inactive; ANO1 activ: inactive; MPTP block: inactive; GRIN3A LBD mod: inactive

Results for O=C(CCc1ccc(S(=O)(=O)N2CCOCC2)cc1)Nc1nc(COc2ccccc2)cs1 ?
CRFBP-R2 block: inactive; CRFBP-R2 agonist: inactive; TMEM16A inh: 25; ANO1 activ: inactive; MPTP block: inactive; GRIN3A LBD mod: inactive

How did COc1cc(C2c3c(-c4cc(C)cc(C)c4O)n[nH]c3C(=O)N2CCCO)cc(OC)c1OC (stereo unspecified) do in these assays?
CRFBP-R2 block: inactive; CRFBP-R2 agonist: inactive; TMEM16A inh: inactive; ANO1 activ: inactive; MPTP block: inactive; GRIN3A LBD mod: 345.4

How did Cc1[nH]c2ccccc2c1/C=C/c1cc[n+](C)cc1 do in these assays?
CRFBP-R2 block: inactive; CRFBP-R2 agonist: 81.3; ANO1 activ: inactive; MPTP block: inactive; GRIN3A LBD mod: inactive

How did CC(C)CC(=O)Nc1ccc(C(=O)COC(=O)Cc2n[nH]c(=O)c3ccccc23)cc1 do in these assays?
CRFBP-R2 block: inactive; CRFBP-R2 agonist: 51; ANO1 activ: inactive; MPTP block: inactive; GRIN3A LBD mod: inactive

How did O=S(=O)(NCCc1c[nH]c2ccccc12)c1ccccc1 do in these assays?
CRFBP-R2 block: inactive; CRFBP-R2 agonist: inactive; TMEM16A inh: inactive; ANO1 activ: inactive; MPTP block: inactive; GRIN3A LBD mod: inactive

How did Cc1ccc(S(=O)(=O)NCc2ccccc2)cc1C(=O)NCc1ccncc1 do in these assays?
CRFBP-R2 block: inactive; CRFBP-R2 agonist: inactive; MPTP block: inactive

Results for O=C(CCNC(=O)c1ccccc1Cl)Nc1cccc(C(F)(F)F)c1 ?
CRFBP-R2 block: inactive; CRFBP-R2 agonist: inactive; TMEM16A inh: inactive; ANO1 activ: inactive; MPTP block: inactive; GRIN3A LBD mod: inactive

What do the screens show for `COC(=O)C1=C(C)N(Cc2ccccc2)C(=S)N[C@H]1c1cccc(F)c1`?
CRFBP-R2 block: 55.4; CRFBP-R2 agonist: inactive; TMEM16A inh: inactive; ANO1 activ: inactive; MPTP block: inactive; GRIN3A LBD mod: inactive

How did COc1cc(/C=C2\CC/C(=C\c3cc(OC)c(O)c(OC)c3)C2=O)cc(OC)c1O do in these assays?
CRFBP-R2 block: inactive; CRFBP-R2 agonist: inactive; TMEM16A inh: inactive; ANO1 activ: inactive; MPTP block: inactive; GRIN3A LBD mod: inactive

What do the screens show for `O=C(Nc1cccc(C2OCCCO2)c1)c1cccs1`?
CRFBP-R2 block: inactive; CRFBP-R2 agonist: inactive; TMEM16A inh: inactive; ANO1 activ: inactive; MPTP block: inactive; GRIN3A LBD mod: 21

Results for Cc1cc(C(C)(C)CC(C)(C)C)ccc1OCCOCC[N+](C)(C)Cc1ccccc1 ?
CRFBP-R2 block: inactive; CRFBP-R2 agonist: inactive; TMEM16A inh: 100; ANO1 activ: inactive; MPTP block: inactive; GRIN3A LBD mod: inactive

What do the screens show for `N#Cc1ccc(S(=O)(=O)N2CCc3[nH]c4ccc(F)cc4c3C2)cc1`?
CRFBP-R2 block: inactive; CRFBP-R2 agonist: inactive; TMEM16A inh: inactive; ANO1 activ: inactive; MPTP block: inactive; GRIN3A LBD mod: 11.1

How did Cc1cc(/C=C2/C(=N)N3C(=NC2=O)SN=C3S(C)(=O)=O)c(C)n1-c1ccccc1F do in these assays?
CRFBP-R2 block: inactive; CRFBP-R2 agonist: inactive; TMEM16A inh: inactive; ANO1 activ: inactive; MPTP block: inactive; GRIN3A LBD mod: inactive

Results for CS(=O)(=O)Nc1ccc(C(=O)Nc2ccc3ccccc3c2)cc1 ?
CRFBP-R2 block: inactive; CRFBP-R2 agonist: inactive; TMEM16A inh: inactive; ANO1 activ: inactive; MPTP block: inactive; GRIN3A LBD mod: 30.8

How did COc1cc(/C=N/NC(=O)c2[nH]nc3c2CCc2ccccc2-3)ccc1O do in these assays?
CRFBP-R2 block: inactive; CRFBP-R2 agonist: inactive; TMEM16A inh: inactive; ANO1 activ: inactive; MPTP block: inactive; GRIN3A LBD mod: 29

How did O=c1oc2ccccc2c(NCc2ccccc2)c1[N+](=O)[O-] do in these assays?
CRFBP-R2 block: inactive; CRFBP-R2 agonist: inactive; TMEM16A inh: inactive; ANO1 activ: inactive; MPTP block: inactive; GRIN3A LBD mod: inactive

What do the screens show for `CC(=O)c1cc(C#N)c(N2CCN(c3ccccc3)CC2)nc1C`?
CRFBP-R2 block: inactive; CRFBP-R2 agonist: inactive; TMEM16A inh: inactive; MPTP block: inactive; GRIN3A LBD mod: inactive

How did CC(O)CN(CC(C)O)c1ccc2c(c1)Cc1cc([N+](=O)[O-])ccc1-2 (stereo unspecified) do in these assays?
CRFBP-R2 block: inactive; CRFBP-R2 agonist: 197; ANO1 activ: inactive; MPTP block: inactive; GRIN3A LBD mod: inactive

What do the screens show for `O=C(Nc1cccc(O)c1)c1c(O)c2ccccc2[nH]c1=O`?
CRFBP-R2 block: inactive; CRFBP-R2 agonist: inactive; TMEM16A inh: inactive; ANO1 activ: inactive; MPTP block: inactive; GRIN3A LBD mod: 44

Results for O=C1NC(c2ccccc2)(C(F)(F)F)C(=O)N1Cc1cccnc1 (stereo unspecified) ?
CRFBP-R2 block: inactive; CRFBP-R2 agonist: inactive; TMEM16A inh: inactive; ANO1 activ: inactive; MPTP block: inactive; GRIN3A LBD mod: 20

How did CC(C)C(C)(C#N)NC(=O)COC(=O)C1CCN(S(=O)(=O)c2ccc3c(c2)OCCO3)CC1 (stereo unspecified) do in these assays?
CRFBP-R2 block: inactive; CRFBP-R2 agonist: inactive; ANO1 activ: inactive; MPTP block: inactive; GRIN3A LBD mod: inactive

How did Clc1ccc(NCc2cccnc2)cc1 do in these assays?
CRFBP-R2 block: inactive; CRFBP-R2 agonist: inactive; TMEM16A inh: inactive; ANO1 activ: inactive; MPTP block: inactive; GRIN3A LBD mod: inactive

How did Cc1ccc(S(=O)(=O)N2CCOCC2)cc1NC(=O)c1cc2c(s1)CCC2 do in these assays?
CRFBP-R2 block: inactive; CRFBP-R2 agonist: inactive; TMEM16A inh: inactive; ANO1 activ: inactive; MPTP block: inactive; GRIN3A LBD mod: inactive

Results for CCOc1ccc(NC(=O)C2=C(C)NC(=S)NC2c2ccc(O)c(OC)c2)cc1 (stereo unspecified) ?
CRFBP-R2 block: inactive; CRFBP-R2 agonist: inactive; TMEM16A inh: inactive; ANO1 activ: inactive; MPTP block: inactive; GRIN3A LBD mod: 13

What do the screens show for `CC(C)CC(=NNC(=O)c1ccncc1)c1cc(Cl)ccc1O`?
CRFBP-R2 block: inactive; CRFBP-R2 agonist: 150; ANO1 activ: inactive; MPTP block: inactive; GRIN3A LBD mod: inactive

Results for Cc1cc(N)n(-c2nc3ccccc3s2)n1 ?
CRFBP-R2 block: inactive; CRFBP-R2 agonist: inactive; TMEM16A inh: inactive; ANO1 activ: inactive; MPTP block: inactive; GRIN3A LBD mod: 32.1

Results for O=C(NCCc1ccccc1)C1(S(=O)(=O)c2ccc(Cl)cc2)CC1 ?
CRFBP-R2 block: inactive; CRFBP-R2 agonist: inactive; TMEM16A inh: inactive; ANO1 activ: inactive; MPTP block: inactive; GRIN3A LBD mod: inactive

Compound activity as filed in PubChem BioAssay.
